{"source": "the supplement of paper PMC8728848", "binders": {"B1": {"name": "ArathEULS3 (Arabidopsis thaliana), Q945P1 (protein)", "chain": "MEHHHQHHRHHQRDDGEDDRQSFGVPPPHVDAPPQPHGLYQSQPHFDPYAPTPQAPAPYRSETQFEPHAPPPYRSEPYFETPAPPPSFGHVSHVGHQSPNESYPPEHHRYGGYQQPSNSLLESHGDHSGVTHVAHHSSNQPQSSSGVYHKPDENRLPDNLAGLAGRATVKVYSKAEPNYNLTIRDGKVILAPADPSDEAQHWYKDEKYSTKVKDADGHPCFALVNKATGEAMKHSVGATHPVHLIRYVPDKLDESVLWTESKDFGDGYRTIRMVNNTRLNVDAYHGDSKSGGVRDGTTIVLWDWNKGDNQLWKIFPFILEQKLISEEDLNSAVDHHHHHH"}}, "test_in_all_cases": "glycan array binding signal (z-score within array); higher = stronger binding", "conditions_in_all_cases": "glycan notation: IUPAC condensed, linker removed", "key": {"[1]": {"biological_target": "Fuc(a1-2)Gal(b1-3)GlcNAc", "in_short": "(§1)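 The Consortium for Functional Glycomics database supplied 3228 glycan arrays, of which those lacking an available protein sequence were dropped. The binding signal, a within-array Z-score, was averaged across arrays of the same protein sequence and across linkers. Negative scores can be read as non-binding.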"}, "[2]": {"biological_target": "Fuc(a1-2)Gal(b1-3)GlcNAc(b1-2)Man(a1-3)[Fuc(a1-2)Gal(b1-3)GlcNAc(b1-2)Man(a1-6)]Man(b1-4)GlcNAc(b1-4)[Fuc(a1-6)]GlcNAc", "in_short": "as §1"}, "[3]": {"biological_target": "Fuc(a1-2)Gal(b1-4)GlcNAc(b1-2)[Fuc(a1-2)Gal(b1-4)GlcNAc(b1-4)]Man(a1-3)[Fuc(a1-2)Gal(b1-4)GlcNAc(b1-2)Man(a1-6)]Man(b1-4)GlcNAc(b1-4)GlcNAc", "in_short": "as §1"}, "[4]": {"biological_target": "Fuc(a1-2)Gal(b1-4)[Fuc(a1-3)]GlcNAc(b1-2)Man(a1-3)[Fuc(a1-2)Gal(b1-4)[Fuc(a1-3)]GlcNAc(b1-2)Man(a1-6)]Man(b1-4)GlcNAc(b1-4)GlcNAc", "in_short": "as §1"}, "[5]": {"biological_target": "Fuc(a1-2)Gal(b1-4)[Fuc(a1-3)]GlcNAc(b1-3)GalNAc", "in_short": "as §1"}, "[6]": {"biological_target": "Fuc(a1-2)Gal6S(b1-3)GlcNAc", "in_short": "as §1"}, "[7]": {"biological_target": "Fuc(a1-2)[Gal(a1-3)]Gal", "in_short": "as §1"}, "[8]": {"biological_target": "Fuc(a1-2)[GalNAc(a1-3)]Gal(b1-4)GlcNAc", "in_short": "as §1"}, "[9]": {"biological_target": "Fuc(a1-2)[GalNAc(a1-3)]Gal(b1-4)GlcNAc(b1-3)GalNAc", "in_short": "as §1"}, "[10]": {"biological_target": "Fuc(a1-2)[GalNAc(a1-3)]Gal(b1-4)[Fuc(a1-3)]GlcNAc(b1-3)GalNAc", "in_short": "as §1"}, "[11]": {"biological_target": "Gal(a1-3)Gal(b1-3)GlcNAc(b1-2)Man(a1-3)[Gal(a1-3)Gal(b1-3)GlcNAc(b1-2)Man(a1-6)]Man(b1-4)GlcNAc(b1-4)GlcNAc", "in_short": "as §1"}, "[12]": {"biological_target": "Gal(a1-3)Gal(b1-3)[Fuc(a1-4)]GlcNAc(b1-2)Man(a1-3)[Gal(a1-3)Gal(b1-3)[Fuc(a1-4)]GlcNAc(b1-2)Man(a1-6)]Man(b1-4)GlcNAc(b1-4)GlcNAc", "in_short": "as §1"}, "[13]": {"biological_target": "Gal(a1-4)Gal(b1-4)Glc", "in_short": "as §1"}, "[14]": {"biological_target": "Gal(a1-6)Glc", "in_short": "as §1"}, "[15]": {"biological_target": "Gal(b1-3)GlcNAc(a1-6)Gal(b1-4)GlcNAc", "in_short": "as §1"}, "[16]": {"biological_target": "Gal(b1-4)GlcNAc(b1-2)Man(a1-6)Man(b1-4)GlcNAc(b1-4)GlcNAc", "in_short": "as §1"}, "[17]": {"biological_target": "Gal(b1-4)GlcNAc(b1-2)[Gal(b1-4)GlcNAc(b1-4)]Man(a1-3)[GlcNAc(b1-4)][Gal(b1-4)GlcNAc(b1-2)[Gal(b1-4)GlcNAc(b1-6)]Man(a1-6)]Man(b1-4)GlcNAc(b1-4)GlcNAc", "in_short": "as §1"}, "[18]": {"biological_target": "Gal(b1-4)GlcNAc(b1-2)[Gal(b1-4)GlcNAc(b1-6)]Man(a1-6)[Gal(b1-4)GlcNAc(b1-2)Man(a1-3)]Man(b1-4)GlcNAc(b1-4)[Fuc(a1-6)]GlcNAc", "in_short": "as §1"}, "[19]": {"biological_target": "Gal3S(b1-3)GlcNAc", "in_short": "as §1"}, "[20]": {"biological_target": "GalNAc(b1-3)GalNAc", "in_short": "as §1"}, "[21]": {"biological_target": "GalNAc4S6S(b1-4)GlcNAc", "in_short": "as §1"}, "[22]": {"biological_target": "GlcNAc(a1-4)Gal(b1-4)GlcNAc(b1-3)Gal(b1-4)Glc", "in_short": "as §1"}, "[23]": {"biological_target": "GlcNAc(a1-4)Gal(b1-4)GlcNAc(b1-3)Gal(b1-4)GlcNAc(b1-3)Gal(b1-4)GlcNAc", "in_short": "as §1"}, "[24]": {"biological_target": "GlcNAc(a1-4)Gal(b1-4)GlcNAc(b1-3)Gal(b1-4)[Fuc(a1-3)]GlcNAc(b1-3)Gal(b1-4)[Fuc(a1-3)]GlcNAc", "in_short": "as §1"}, "[25]": {"biological_target": "GlcNAc(b1-3)Man", "in_short": "as §1"}, "[26]": {"biological_target": "GlcNAc(b1-3)[GlcNAc(b1-6)]GalNAc", "in_short": "as §1"}, "[27]": {"biological_target": "Man(a1-2)Man(a1-3)[Man(a1-2)Man(a1-6)]Man(a1-6)[Man(a1-2)Man(a1-2)Man(a1-3)]Man(b1-4)GlcNAc(b1-4)GlcNAc", "in_short": "as §1"}, "[28]": {"biological_target": "Man(a1-3)[Man(a1-6)]Man", "in_short": "as §1"}, "[29]": {"biological_target": "Man(a1-3)[Man(a1-6)]Man(a1-6)[Man(a1-3)]Man", "in_short": "as §1"}, "[30]": {"biological_target": "Neu5Ac(a2-3)Gal(b1-3)[Fuc(a1-4)]GlcNAc", "in_short": "as §1"}, "[31]": {"biological_target": "Neu5Ac(a2-3)Gal(b1-3)[Fuc(a1-4)]GlcNAc(b1-3)Gal(b1-3)[Fuc(a1-4)]GlcNAc", "in_short": "as §1"}, "[32]": {"biological_target": "Neu5Ac(a2-3)Gal(b1-4)GlcNAc(b1-2)[Neu5Ac(a2-3)Gal(b1-4)GlcNAc(b1-6)]Man(a1-6)[Neu5Ac(a2-3)Gal(b1-4)GlcNAc(b1-2)Man(a1-3)]Man(b1-4)GlcNAc(b1-4)GlcNAc", "in_short": "as §1"}, "[33]": {"biological_target": "Neu5Ac(a2-3)Gal(b1-4)GlcNAc(b1-3)Gal(b1-4)[Fuc(a1-3)]GlcNAc", "in_short": "as §1"}, "[34]": {"biological_target": "Neu5Ac(a2-3)Gal(b1-4)GlcNAc(b1-3)GalNAc", "in_short": "as §1"}, "[35]": {"biological_target": "Neu5Ac(a2-3)Gal(b1-4)GlcNAc(b1-6)GalNAc", "in_short": "as §1"}, "[36]": {"biological_target": "Neu5Ac(a2-3)Gal(b1-4)GlcNAc6S", "in_short": "as §1"}, "[37]": {"biological_target": "Neu5Ac(a2-3)Gal(b1-4)[Fuc(a1-3)]GlcNAc", "in_short": "as §1"}, "[38]": {"biological_target": "Neu5Ac(a2-3)Gal(b1-4)[Fuc(a1-3)]GlcNAc(b1-3)GalNAc", "in_short": "as §1"}, "[39]": {"biological_target": "Neu5Ac(a2-6)Gal(b1-4)GlcNAc", "in_short": "as §1"}, "[40]": {"biological_target": "Neu5Ac(a2-6)Gal(b1-4)GlcNAc(b1-3)Gal(b1-3)GlcNAc", "in_short": "as §1"}, "[41]": {"biological_target": "Neu5Ac(a2-6)Gal(b1-4)GlcNAc(b1-6)[Gal(b1-3)GlcNAc(b1-3)]Gal(b1-4)Glc", "in_short": "as §1"}, "[42]": {"biological_target": "Neu5Ac(a2-6)GalNAc(b1-4)GlcNAc", "in_short": "as §1"}, "[43]": {"biological_target": "Neu5Ac9Ac(a2-3)Gal(b1-4)GlcNAc", "in_short": "as §1"}}, "note": "The sample as a whole holds a higher share of the strongest signals than the screen did."}
{"binder": "B1", "values": [{"measurement": "glycan array binding signal (z-score)", "setting": "[1]", "value": -0.25}, {"measurement": "glycan array binding signal (z-score)", "setting": "[2]", "value": 0.265}, {"measurement": "glycan array binding signal (z-score)", "setting": "[3]", "value": 0.36}, {"measurement": "glycan array binding signal (z-score)", "setting": "[4]", "value": 1.64}, {"measurement": "glycan array binding signal (z-score)", "setting": "[5]", "value": 11.8}, {"measurement": "glycan array binding signal (z-score)", "setting": "[6]", "value": -0.322}, {"measurement": "glycan array binding signal (z-score)", "setting": "[7]", "value": -0.303}, {"measurement": "glycan array binding signal (z-score)", "setting": "[8]", "value": -0.305}, {"measurement": "glycan array binding signal (z-score)", "setting": "[9]", "value": -0.012}, {"measurement": "glycan array binding signal (z-score)", "setting": "[10]", "value": 7.35}, {"measurement": "glycan array binding signal (z-score)", "setting": "[11]", "value": 4.38}, {"measurement": "glycan array binding signal (z-score)", "setting": "[12]", "value": 0.898}, {"measurement": "glycan array binding signal (z-score)", "setting": "[13]", "value": -0.332}, {"measurement": "glycan array binding signal (z-score)", "setting": "[14]", "value": -0.342}, {"measurement": "glycan array binding signal (z-score)", "setting": "[15]", "value": -0.235}, {"measurement": "glycan array binding signal (z-score)", "setting": "[16]", "value": 2.12}, {"measurement": "glycan array binding signal (z-score)", "setting": "[17]", "value": 5.54}, {"measurement": "glycan array binding signal (z-score)", "setting": "[18]", "value": -0.026}, {"measurement": "glycan array binding signal (z-score)", "setting": "[19]", "value": -0.279}, {"measurement": "glycan array binding signal (z-score)", "setting": "[20]", "value": 0.511}, {"measurement": "glycan array binding signal (z-score)", "setting": "[21]", "value": -0.105}, {"measurement": "glycan array binding signal (z-score)", "setting": "[22]", "value": -0.112}, {"measurement": "glycan array binding signal (z-score)", "setting": "[23]", "value": -0.273}, {"measurement": "glycan array binding signal (z-score)", "setting": "[24]", "value": 3.11}, {"measurement": "glycan array binding signal (z-score)", "setting": "[25]", "value": -0.164}, {"measurement": "glycan array binding signal (z-score)", "setting": "[26]", "value": -0.203}, {"measurement": "glycan array binding signal (z-score)", "setting": "[27]", "value": -0.229}, {"measurement": "glycan array binding signal (z-score)", "setting": "[28]", "value": -0.26}, {"measurement": "glycan array binding signal (z-score)", "setting": "[29]", "value": -0.266}, {"measurement": "glycan array binding signal (z-score)", "setting": "[30]", "value": -0.211}, {"measurement": "glycan array binding signal (z-score)", "setting": "[31]", "value": -0.244}, {"measurement": "glycan array binding signal (z-score)", "setting": "[32]", "value": 1.98}, {"measurement": "glycan array binding signal (z-score)", "setting": "[33]", "value": -0.229}, {"measurement": "glycan array binding signal (z-score)", "setting": "[34]", "value": -0.326}, {"measurement": "glycan array binding signal (z-score)", "setting": "[35]", "value": -0.302}, {"measurement": "glycan array binding signal (z-score)", "setting": "[36]", "value": -0.173}, {"measurement": "glycan array binding signal (z-score)", "setting": "[37]", "value": 1.79}, {"measurement": "glycan array binding signal (z-score)", "setting": "[38]", "value": 2}, {"measurement": "glycan array binding signal (z-score)", "setting": "[39]", "value": 0.011}, {"measurement": "glycan array binding signal (z-score)", "setting": "[40]", "value": -0.157}, {"measurement": "glycan array binding signal (z-score)", "setting": "[41]", "value": -0.239}, {"measurement": "glycan array binding signal (z-score)", "setting": "[42]", "value": -0.302}, {"measurement": "glycan array binding signal (z-score)", "setting": "[43]", "value": -0.232}]}
